# Data published in PubChem BioAssay AID588758 (Vanderbilt Specialized Chemistry Center, 2011).
# The source made the active and inactive calls.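 How the source made its calls: active means compound cutting binding or function at one or more panel targets by over half; inactive means the rest.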
# Assay: radioligand displacement at CNS targets panel – biochemical, Ricerca panel, percent inhibition, selectivity assay for M4 PAM project, profiling panel (AID 588758)
# Details: Ricerca radioligand binding panel, % inhibition, at 10 µM, stronger effect = higher value
compound,measurement,setting,value
Cc1nc2sc(C(=O)NCc3ccncc3)c(N)c2c(C)c1Cl,inhibition,GABA-A flunitrazepam site binding,64%
same,inhibition,,79% (active)
same,inhibition,measured here: 5-HT2B receptor binding,74%
same,inhibition,measured here: 5-HT3 receptor binding,35%
same,inhibition,measured here: Adenosine A3 binding,40%
same,inhibition,measured here: Adrenergic beta2 binding,36%
same,inhibition,measured here: GABA-B 1A binding,25%
same,inhibition,measured here: Muscarinic M1 binding,9%
same,inhibition,measured here: Muscarinic M2 binding,10%
same,inhibition,measured here: Muscarinic M3 binding,14%
same,inhibition,measured here: Norepinephrine transporter binding,35%
same,inhibition,measured here: Serotonin transporter binding,3%
same,inhibition,measured here: hERG channel binding,12%
